From PubChem BioAssay AID1159580 (chemical genetic matrix, 2015)
Where “and” joins values, the source holds several entries; their conditions need not be identical. Equal values may be shown once. Out of some 5,500 compounds screened, about 2,000 (36%) were called active. Another 18% or so got no clear call; they are omitted. No stated cut-off is given here; in the data, active means normalized growth mostly below about 0.91 (no sharp cut-off); inconclusive means no clear call, values can overlap the other calls; inactive means mostly above about 0.92. The list shows a part of the results.

Test: chemical genetic growth profiling, strain panel (AID 1159580);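 further: tested at 20 µM; growth read once vehicle control cultures reached saturation at 30 °C; 1 = growth at the plate median or of vehicle wells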
Conditions: growth OD

Measured: normalized growth

O=C1CCCN1CC#CCN1CCCC1
inactive: S. cerevisiae deletion strains, locus YJR075W, strain HOC1, stronger effect = lower value 0.988 and 1 | S. cerevisiae deletion strains, locus YKL009W, strain mrt4, stronger effect = lower value 1.02 and 1.05 | S. cerevisiae deletion strains, locus YKL068W, stronger effect = lower value 1 | S. cerevisiae deletion strains, locus YKL085W, strain MDH1 (second series), stronger effect = lower value 1.02 | S. cerevisiae deletion strains, locus YKL085W, strain MDH1, stronger effect = lower value 1.02 | S. cerevisiae deletion strains, locus YKL160W, strain elf1, stronger effect = lower value 1.02 | S. cerevisiae deletion strains, locus YKL190W, strain CNB1, stronger effect = lower value 0.989 and 1.02 | S. cerevisiae deletion strains, locus YKR001C, strain vps1, stronger effect = lower value 1.01 and 1.02 | S. cerevisiae deletion strains, locus YKR026C, strain gcn3, stronger effect = lower value 1.02 | S. cerevisiae deletion strains, locus YKR091W, strain srl3, stronger effect = lower value 1.02 | S. cerevisiae deletion strains, locus YLL001W, strain dnm1, stronger effect = lower value 1.02 | S. cerevisiae deletion strains, locus YLL026W, stronger effect = lower value 1.01 | S. cerevisiae deletion strains, locus YLL041C, strain sdh2, stronger effect = lower value 1.02 | S. cerevisiae deletion strains, locus YLR027C, strain aat2, stronger effect = lower value 1.02 | S. cerevisiae deletion strains, locus YLR039C, strain RIC1, stronger effect = lower value 1.03 and 1.01 | S. cerevisiae deletion strains, locus YLR058C, strain SHM2, stronger effect = lower value 1.01 | S. cerevisiae deletion strains, locus YLR102C, strain apc9, stronger effect = lower value 1.01 and 1.02 | S. cerevisiae deletion strains, locus YLR113W, strain HOG1, stronger effect = lower value 1.04 | S. cerevisiae deletion strains, locus YLR221C, strain rsa3, stronger effect = lower value 1 | S. cerevisiae deletion strains, locus YLR258W, strain gsy2, stronger effect = lower value 1.02 | S. cerevisiae deletion strains, locus YLR262C, strain YPT6 (second series), stronger effect = lower value 1.03 | S. cerevisiae deletion strains, locus YLR262C, strain YPT6, stronger effect = lower value 1.05 and 1.02 | S. cerevisiae deletion strains, locus YLR268W, strain sec22, stronger effect = lower value 1.02 and 0.991 | S. cerevisiae deletion strains, locus YLR320W, strain mms22, stronger effect = lower value 1.02 | S. cerevisiae deletion strains, locus YLR330W, strain CHS5, stronger effect = lower value 1 and 1.01 | S. cerevisiae deletion strains, locus YLR342W, strain FKS1 (second series), stronger effect = lower value 1.02 and 1.06 | S. cerevisiae deletion strains, locus YLR342W, strain FKS1, stronger effect = lower value 1.02 | S. cerevisiae deletion strains, locus YLR357W, strain rsc2, stronger effect = lower value 1.05 | S. cerevisiae deletion strains, locus YLR370C, strain arc18, stronger effect = lower value 1.02 | S. cerevisiae deletion strains, locus YLR371W, strain rom2, stronger effect = lower value 0.994 and 1.03 | S. cerevisiae deletion strains, locus YLR384C, strain iki3, stronger effect = lower value 1.03 | S. cerevisiae deletion strains, locus YLR418C, strain cdc73, stronger effect = lower value 1.05 and 0.979 | S. cerevisiae deletion strains, locus YML016C, strain PPZ1, stronger effect = lower value 1.01 | S. cerevisiae deletion strains, locus YML032C, strain rad52, stronger effect = lower value 1.01 and 1.04 | S. cerevisiae deletion strains, locus YML120C, strain ndi1, stronger effect = lower value 1.03 | S. cerevisiae deletion strains, locus YML124C, strain tub3, stronger effect = lower value 1 | S. cerevisiae deletion strains, locus YMR058W, strain fet3, stronger effect = lower value 1.03 | S. cerevisiae deletion strains, locus YMR078C, strain ctf18, stronger effect = lower value 1.03 and 1.02 | S. cerevisiae deletion strains, locus YMR125W, strain sto1, stronger effect = lower value 1.04 | S. cerevisiae deletion strains, locus YMR129W, stronger effect = lower value 1.03 | S. cerevisiae deletion strains, locus YMR205C, strain PFK2, stronger effect = lower value 1.02 | S. cerevisiae deletion strains, locus YMR223W, strain ubp8, stronger effect = lower value 1.02 and 1.03 | S. cerevisiae deletion strains, locus YMR231W, strain pep5, stronger effect = lower value 1.03 | S. cerevisiae deletion strains, locus YMR263W, strain SAP30, stronger effect = lower value 1.01 | S. cerevisiae deletion strains, locus YMR307W, strain GAS1, stronger effect = lower value 1 and 0.983 | S. cerevisiae deletion strains, locus YNL067W, strain RPL9B, stronger effect = lower value 0.998 and 1.01 | S. cerevisiae deletion strains, locus YNL071W, strain lat1, stronger effect = lower value 1.02 | S. cerevisiae deletion strains, locus YNL128W, strain TEP1, stronger effect = lower value 1.01 | S. cerevisiae deletion strains, locus YNL153C, strain GIM3, stronger effect = lower value 1.03 and 0.992 | S. cerevisiae deletion strains, locus YNL175C, strain NOP13, stronger effect = lower value 0.992 | S. cerevisiae deletion strains, locus YNL183C, strain NPR1, stronger effect = lower value 0.999 | S. cerevisiae deletion strains, locus YNL197C, strain WHI3, stronger effect = lower value 0.986 | S. cerevisiae deletion strains, locus YNL209W, strain ssb2, stronger effect = lower value 1.02 | S. cerevisiae deletion strains, locus YNL224C, strain SQS1, stronger effect = lower value 1.01 | S. cerevisiae deletion strains, locus YNL233W, strain BNI4, stronger effect = lower value 0.993 and 0.996 | S. cerevisiae deletion strains, locus YNL248C, strain rpa49, stronger effect = lower value 1.03 | S. cerevisiae deletion strains, locus YNL250W, strain rad50, stronger effect = lower value 1.02 and 1.01 | S. cerevisiae deletion strains, locus YNL271C, strain bni1, stronger effect = lower value 1.01 and 1.03 | S. cerevisiae deletion strains, locus YNL298W, strain CLA4, stronger effect = lower value 1.03 | S. cerevisiae deletion strains, locus YNL307C, strain MCK1, stronger effect = lower value 1.02 and 1.03 | S. cerevisiae deletion strains, locus YNL322C, strain KRE1 (second series), stronger effect = lower value 1.02 | S. cerevisiae deletion strains, locus YNL322C, strain KRE1, stronger effect = lower value 1 and 1.01 | S. cerevisiae deletion strains, locus YNR049C, strain mso1, stronger effect = lower value 1.02 | S. cerevisiae deletion strains, locus YNR052C, strain pop2, stronger effect = lower value 1.01 and 1.04 | S. cerevisiae deletion strains, locus YOL006C, strain TOP1, stronger effect = lower value 1.03 and 1.04 | S. cerevisiae deletion strains, locus YOL012C, strain htz1 0.71 and 1.25 | S. cerevisiae deletion strains, locus YOL147C, strain pex11, stronger effect = lower value 1.01 | S. cerevisiae deletion strains, locus YOR001W, strain rrp6, stronger effect = lower value 1.04 | S. cerevisiae deletion strains, locus YOR061W, strain CKA2, stronger effect = lower value 1.01 | S. cerevisiae deletion strains, locus YOR069W, strain VPS5, stronger effect = lower value 1 and 1.01 | S. cerevisiae deletion strains, locus YOR070C, strain gyp1, stronger effect = lower value 1.02 | S. cerevisiae deletion strains, locus YOR080W, strain dia2, stronger effect = lower value 1.03 | S. cerevisiae deletion strains, locus YOR083W, strain WHI5 (second series), stronger effect = lower value 1.02 | S. cerevisiae deletion strains, locus YOR083W, strain WHI5, stronger effect = lower value 1.02 | S. cerevisiae deletion strains, locus YOR106W, strain vam3, stronger effect = lower value 1.05 | S. cerevisiae deletion strains, locus YOR136W, strain idh2, stronger effect = lower value 1.01 and 1.02 | S. cerevisiae deletion strains, locus YOR144C, strain elg1, stronger effect = lower value 1 and 1.01 | S. cerevisiae deletion strains, locus YOR184W, strain ser1, stronger effect = lower value 1.04 and 1.05 | S. cerevisiae deletion strains, locus YOR231W, strain MKK1, stronger effect = lower value 1.06 | S. cerevisiae deletion strains, locus YOR265W, strain rbl2, stronger effect = lower value 1.02 | S. cerevisiae deletion strains, locus YOR270C, strain vph1, stronger effect = lower value 1.08 | S. cerevisiae deletion strains, locus YOR290C, strain snf2, stronger effect = lower value 1.02 | S. cerevisiae deletion strains, locus YOR316C, strain cot1, stronger effect = lower value 1.01 | S. cerevisiae deletion strains, locus YPL051W, strain arl3, stronger effect = lower value 1.02 | S. cerevisiae deletion strains, locus YPL055C, strain LGE1, stronger effect = lower value 0.986 and 1.01 | S. cerevisiae deletion strains, locus YPL078C, strain atp4, stronger effect = lower value 1.04 | S. cerevisiae deletion strains, locus YPL106C, strain sse1, stronger effect = lower value 1.02 | S. cerevisiae deletion strains, locus YPL240C, strain hsp82, stronger effect = lower value 1.03 | S. cerevisiae deletion strains, locus YPL241C, strain CIN2, stronger effect = lower value 1 and 1.01 | S. cerevisiae deletion strains, locus YPL256C, strain CLN2, stronger effect = lower value 1.02 | S. cerevisiae deletion strains, locus YPR119W, strain clb2, stronger effect = lower value 1.01 | S. cerevisiae deletion strains, locus YPR141C, strain kar3, stronger effect = lower value 1.01 | S. cerevisiae deletion strains, locus YPR163C, strain tif3, stronger effect = lower value 1.02 and 1 | S. cerevisiae deletion strains, locus YPR167C, strain met16, stronger effect = lower value 1.02 and 1.03 | S. cerevisiae deletion strains, strain wtn01, stronger effect = lower value 1.03 and 1.02 | S. cerevisiae strains, strain wild type, stronger effect = lower value 1 and 1.01
